GLP1R ag = activates the human GLP-1 receptor; P43220; HEK293 GLP-1R CRE-luciferase, luminescence, 4-6 h; cells express a hypersensitive GLP-1R form; Potency, µM (top dose mostly 45.6 µM), for inactives: at the top dose activation, usual class: activators; 0.007% of 380,000 active; AID 624172; note: % of control where 0% means no effect
Tb PFK inh = T. brucei PFK enzyme inhibition; T. brucei PFK, ADP-Glo luminescence; Potency, µM (highest dose often 57.5 µM), for inactives: top-dose activity, negative = inhibition, most hits filed as inhibitors; AID 485367; 0.17% of 330,000 active;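 note: 0% = uninhibited 1x PFK enzyme wells and -100% = no-enzyme wells; nearly all actives have a fitted effect of over 60% in size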
Target sequence (O15648 whole entry, looked up): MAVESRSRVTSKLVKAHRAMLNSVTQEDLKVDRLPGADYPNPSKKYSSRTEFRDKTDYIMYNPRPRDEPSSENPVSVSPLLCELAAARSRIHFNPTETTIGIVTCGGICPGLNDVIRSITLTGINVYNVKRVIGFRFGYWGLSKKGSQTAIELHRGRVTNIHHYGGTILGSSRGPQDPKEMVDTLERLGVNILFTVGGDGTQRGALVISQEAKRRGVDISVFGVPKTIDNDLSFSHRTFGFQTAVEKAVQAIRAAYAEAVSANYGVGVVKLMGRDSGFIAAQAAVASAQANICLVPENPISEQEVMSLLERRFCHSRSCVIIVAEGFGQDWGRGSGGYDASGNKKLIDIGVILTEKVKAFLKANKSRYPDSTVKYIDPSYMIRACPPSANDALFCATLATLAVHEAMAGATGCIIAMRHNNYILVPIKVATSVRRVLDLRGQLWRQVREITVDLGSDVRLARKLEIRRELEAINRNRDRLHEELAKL
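Activity is normalized to no-enzyme wells (full inhibition) and 1.25 nM enzyme wells (no inhibition). Reaction: 0.5 mM F6P, 0.1 mM ATP, 45 min RT, ADP-Glo luminescence; concentration-response curves fitted and classed by quality.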
HEK293 tox = cytotoxic in the GLP-1 receptor inverse agonist counter-screen; AID 624418; HEK293 cAMP-luciferase reporter cells, luminescence, 24 h; Potency, µM (top dose mostly 38.3 µM), without a hit: top-dose activity change, negative = inhibition, most hits filed as inhibitors; 0.13% of 410,000 active;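 note: loss of luciferase light is scored as toxicity; % is set by controls: 0 for no effect and ±100 for the full control effect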
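Cells in DMEM/10% Nu serum/1% pen-strep, 1536-well format. Pre-incubated 12 h, dosed with 23 nL compound, incubated a further 24 h. Luciferase detection, 12 min at room temp, luminescence.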
Tb PGK inh = blocks T. brucei phosphoglycerate kinase; 0.043% of 380,000 active; PGK/GAPDH coupled, Kinase-Glo luminescence, 60 min; Potency, µM (titrated, usually from 57.5 µM), inactives show top-dose activity change, negative = inhibition, most hits filed as inhibitors; P07378; note: % is set by controls: 0 for no effect and ±100 for the full control effect; nearly all actives have a fitted effect of over 60% in size
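Luminescent ATP detection (Kinase-Glo Plus) follows a 60-minute room-temperature incubation, with wells lacking PGK as controls. Buffer: 100 mM TEA (pH 7.6), 5 mM MgCl2, 0.01% Tween-20. Coupling enzyme GAPDH (100 nM final) supplies unstable 1,3-BPG in-well.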
GLP-1R inv ag = inverse agonists of human GLP-1 receptor. P43220. HEK293 GLP-1R CRE-luciferase, luminescence, 24 h; GLP-1R form is constitutively active. Potency, µM (titrated, usually from 38.3 µM), for the others: at the top dose activity change, negative = inhibition, actives largely listed as inhibitors. 1.6% of 410,000 active. AID 624417; note: % is set by controls: 0 for no effect and ±100 for the full control effect; nearly all actives have a fitted effect of over 55% in size
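HEK293 cells stably co-expressing a cAMP-responsive luciferase reporter and constitutively active GLP-1R were seeded, incubated 12 h, then exposed to compounds for 24 h at 37 C. Luminescence was read 12 min after detection reagent; inverse agonists lower signal.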
Pin1 inh = blocks the human prolyl isomerase Pin1 | Q13526 | Pin1 FP peptide displacement, HiFluor488, 10 min | Potency, µM (highest dose often 115 µM), inactives show top-dose activity, negative = inhibition, usual class: inhibitors | 0.009% of 390,000 active | AID 504891; active = well fitted inhibition curve with a large enough effect in the polarisation, with a control signal flat, not every such curve was filed as active; inconclusive = small, poorly fitted or top-dose-only effect, or effect the other way, or a change in a side signal; inactive = no such curve, though single readings can be large or run the other way; the % refers to the polarisation; note: % is set by controls: 0 for no effect and ±100 for the full control effect
Target sequence (Q13526 whole entry, looked up): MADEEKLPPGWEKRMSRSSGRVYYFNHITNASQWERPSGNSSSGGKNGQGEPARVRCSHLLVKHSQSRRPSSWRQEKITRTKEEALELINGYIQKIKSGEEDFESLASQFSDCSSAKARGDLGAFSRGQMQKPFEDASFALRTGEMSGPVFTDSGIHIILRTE
Starred values were filed as active, the others as inactive; i = inactive; ? = inconclusive; / = no result given; [ ] = another dose, or the depositor's remark. Shown are actives, neighbours in structure and some others; about 1.8% of the full set was active somewhere. Unless noted, calls come from the whole dose curve; as a rule, active = well fitted curve in the direction sought with a large enough effect; inconclusive = small, poorly fitted or top-dose-only effect, or another doubt; inactive = no such curve, though single readings can be large; an effect the other way counts as inactive or inconclusive. Potency is the fitted concentration of half-maximal effect.

SMILES | GLP1R ag | Tb PFK inh | HEK293 tox | Tb PGK inh | GLP-1R inv ag | Pin1 inh
Fc1ccc(-[n+]2nc(Nc3ccccc3)sc2-c2c(Cl)cccc2Cl)cc1 | -3.0% | 3.1% | ? | -1.2% | ? | -0.7%
Cc1[nH]n(-c2ccccc2)c(=O)c1/C=N/NC(=O)c1cccc(F)c1 | 0.0% | -1.8% | -16.1% | / | 7.94µM* | -7.1%
O=C(O)Cc1cccc(=O)c(O)c1C(=O)O | -4.2% | / | 5.8% | 12.6µM* | 2.1% | /
CCC(C)Sc1cccc(-c2nc3ccc(C)cn3c2NC2CCCCC2)c1 (stereo not given) | 15.1% | -5.2% | -21.7% | -1.2% | 11.2µM* | 5.3%
N#Cc1nc(Nc2ccc3ccccc3c2)nc(NC2CCCC2)n1 | / | / | / | / | / | 4.5%
O=C(Nc1ccccc1)Nc1cc(Cl)cc(Cl)c1 | -47.3% | -6.8% | ? | -1.9% | 2.82µM* | 11.9%
CCN(Cc1ccccc1)c1ccc(Br)cn1 | / | / | / | / | / | -4.2%
Cn1nnnc1Sc1ncnc2scc(-c3ccc4c(=O)ccoc4c3)c12 | / | / | / | / | / | -4.0%
c1ccc(C(c2nnnn2Cc2ccco2)N2CCN(c3nc4ccccc4s3)CC2)cc1 (stereo not given) | -5.7% | 6.0% | -12.2% | -0.6% | 7.94µM* | 44.4%
COc1cc(-c2ccc3ncnc(NCC4CCCO4)c3c2)cc(OC)c1OC (stereo not given) | / | / | / | / | / | -4.7%
Cc1ccc(O)c(-c2cc(-c3ccccc3C)[nH]n2)c1 | 0.4% | 3.1% | ? | 13.3% | 5.62µM* | -13.8%
COc1cc(F)c(S(=O)(=O)N2CCN(S(=O)(=O)c3ccco3)CC2)c(F)c1 | / | / | / | / | / | 53.3%
O=C(c1ccco1)N1CCN(c2nc(-c3ccc(Br)cc3)cs2)CC1 | / | / | / | / | / | 2.0%
Cc1ccc(NS(=O)(=O)c2c(C)nc3sc(C)cn3c2=O)c(C)c1 | / | / | 2.6% | -7.8% | -4.2% | -0.6%
O=c1[nH][nH]c2c1[C@@H](c1ccc(F)cc1)O[C@H](C1CCCCC1)C2 | 0.2% | / | 2.6% | / | ? | /
CCN(CC)CCn1c(=N)n(CC(O)COc2cccc(C)c2)c2ccccc21 (stereo not given) | 6.9% | -0.7% | ? | i | ? | -8.2%
COc1ccc(Cl)cc1NC(=O)CN(C)CC(=O)Nc1ccc(C)cc1Br | 21.1% | 0.3% | -10.8% | 5.6% | 7.94µM* | 5.7%
O=C(Cc1ccccc1)Nc1ccc(NC(=O)C2CCCCC2)nc1 | 4.5% | -4.3% | -15.9% | -1.0% | 7.08µM* | 0.8%
O=C1CN(C(=O)c2ccccc2C(F)(F)F)C(c2ccccc2)c2cc(F)ccc2N1 (stereo not given) | / | / | -7.8% | i | -13.7% | -3.3%
CCN1/C(=C/c2ccc3cc(C)ccc3[n+]2CC)Sc2ccccc21 | -6.1% | 6.8% | -20.1% | -13.4% | ? | ?
O=C(NC(=S)Nc1ccccc1CO)C1CCCCC1 | 25.9% | 1.7% | 4.9% | -1.0% | -9.2% | -4.4%
Cc1cc(C)c(NC(=S)NC(NC(=O)c2ccccc2)C(Cl)(Cl)Cl)c(C)c1 (stereo not given) | 0.6% | 1.3% | -17.6% | 0.3% | ? | -4.5%
CC1(C)Cc2cccc(C(=O)Nc3ccc(Cl)cc3)c2O1 | 2.2% | 7.7% | -2.9% | 3.0% | 11.2µM* | 0.8%
COc1ccccc1-c1noc(-c2ccc(N3CCOCC3)c([N+](=O)[O-])c2)n1 | / | / | -3.5% | i | 30.2% | 0.0%
CC(C)CC(O)(CC(C)C)C(=O)NNc1ccccc1 | -7.7% | -4.7% | -14.9% | -3.7% | 5.62µM* | 6.6%
SMILES | GLP1R ag | Tb PFK inh | HEK293 tox | Tb PGK inh | GLP-1R inv ag | Pin1 inh
COc1cccc(NC(=O)Nc2nc(SC(C)(C)C)ns2)c1 | -0.4% | 1.6% | ? | -10.5% | 5.62µM* | -0.7%
COc1cc(-c2nnc(SCC(=O)N3CCOCC3)o2)cc(OC)c1OC | 5.1% | -1.3% | -5.5% | 7.2% | 58.1% | 1.6%
Cc1cc(C)cc(NC(=S)NC(=O)C2CC2)c1 | 18.8% | 0.1% | ? | -9.5% | 11.2µM* | -9.3%
COc1ccc(CN2CCN(Cc3ccc(C)cc3)CC2)c(OC)c1 | 0.9% | 3.6% | 10.3% | i | ? | -3.1%
CC1CC=C(c2ccccc2)C(=S)N1 (stereo not given) | 1.5% | 0.0% | ? | -0.9% | 10µM* | 1.0%
CCOc1ccc(CC(=O)Nc2c(C(=O)c3ccc(F)cc3)oc3ccc(Cl)cc23)cc1OCC | 0.0% | / | -2.3% | 4.0% | 12.7% | -4.3%
O=C1Cc2cc(S(=O)(=O)N3CCN(c4cccc(C(F)(F)F)c4)CC3)ccc2N1 | / | / | / | / | / | 23.1%[230 µM]
COc1ccc(-c2nsc3c(N4CCCCC4C)ncnc23)cc1 (stereo not given) | -12.1% | -3.3% | 38.9% | i | 0.282µM* | 5.3%
COc1ccc(C2Nc3ccccc3C(=O)N2Cc2ccccn2)cc1COc1ccc(NC(C)=O)cc1 (stereo not given) | / | / | / | / | / | 0.6%
O=C(N/N=C/c1ccccc1F)c1ccccc1OCc1ccccc1 | 21.0% | 5.9% | 1.1% | -1.3% | 7.94µM* | 6.6%
CCCOc1cccc(C(=O)Nc2ccc(-c3nc4ccccc4s3)c(Cl)c2)c1 | / | / | -0.2% | -7.0% | -10.2% | 23.6%
C=CCN1C(=O)C(Cc2ccc(OCC)cc2)S/C1=N\N=C\c1cccs1 (stereo not given) | -2.9% | -6.2% | 0.5% | -6.6% | 10µM* | -5.4%
Cc1ccc(NS(=O)(=O)c2ccc3c(c2)NC(=O)CO3)cc1C | -3.1% | 3.1% | -8.8% | i | ? | -2.3%
Cc1cc(C)nc(SCC(=O)c2ccc(O)c(O)c2)n1 | 8.9% | 8.8% | 0.2% | -9.9% | 0.9% | ?
Cc1cc(C)cc(C(=O)Nc2c3c(nn2-c2ccccc2C)CS(=O)(=O)C3)c1 | -1.9% | / | 0.5% | -2.1% | 1.2% | -6.8%
CCC(C)n1c(SCC(=O)Nc2cc(C(C)(C)C)nn2-c2ccccc2)nc2ccccc2c1=O (stereo not given) | 11.8% | -16.1% | 0.0% | i | 11.2µM* | 23.6%
COc1ccc(CCNC(=O)CCc2c(C)nc3nc(C)nn3c2C)cc1OC | 0.2% | / | 3.4% | -8.5% | 6.9% | 7.9%
NCCCCC(NC(=O)C1CCCN1C(=O)C1CSSCC(N)C(=O)NC(Cc2ccccc2)C(=O)NC(Cc2ccccc2)C(=O)NC(CCC(N)=O)C(=O)NC(CC(N)=O)C(=O)N1)C(=O)NCC(N)=O (stereo not given) | -0.2% | / | / | / | / | /
O=S(=O)(c1ccc2ccccc2c1)N1CCN(C(=S)Nc2ccc(F)cc2)CC1 | -2.7% | -3.1% | -14.4% | -3.3% | ? | 18.8%
COc1ccc(C(=O)Nc2ccc3c(c2)OCCO3)cc1 | -7.1% | -11.4% | -40.3% | / | 12.6µM* | -8.9%
COc1ccc(-c2cc(NC=O)c3ncc(-c4ccc(OC)c(OC)c4)n3c2)c(OC)c1 | 2.51µM* | / | ? | / | -52.7% | /
